Reference: PubChem BioAssay (NCI)
About 83,000 compounds went through this panel and 20% of them were active in at least one assay; those are over-represented in the sample as a whole.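 Cells were grown in 96-well plates and exposed to the test compound at a single concentration for 48 hours; results are reported as percent growth, with values below 10 considered active.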 Active and inactive are the calls of the source.

Legend:
Assay in all cases: NCI-60 one-dose screen, 48 h (100 = growth as untreated, 0 = no growth, -100 = all killed)
Conditions in all cases: 10 µM unless noted
[1] = tested on: T-47D breast
[2] = tested on: BT-549 breast
[3] = tested on: MDA-MB-435 melanoma
[4] = tested on: SW-620 colon
[5] = tested on: MCF7 breast
[6] = tested on: HCT-116 colon
[7] = tested on: HCC-2998 colon
[8] = tested on: KM12 colon

Measured: growth

COc1cc(C(=O)NNC(=O)c2ccccc2O)cc(OC)c1OC
inactive: [1] 82.5% | [2] 120% | [3] 96.9% | [4] 103% | [5] 92.2% | [6] 101% | [7] 97.1% | [8] 103%

CS(=O)(=O)OCC(COS(C)(=O)=O)C(c1ccccc1)c1ccccc1
inactive: [1] 100% | [2] 97.3% | [3] 105% | [4] 99.3% | [5] 101% | [6] 95.9% | [7] 109% | [8] 104%

COc1ccc(-c2coc3c(CO)c(O)ccc3c2=O)cc1
inactive: [1] 61.8% | [2] 14.2% | [3] 60.2% | [4] 83.5% | [5] 40.8% | [6] 19.3% | [7] 29.6% | [8] 60.4%

Cc1cc(NCCN(C(C)C)C(C)C)nc(/N=C(\N)Nc2ccc(Cl)c(C(F)(F)F)c2)n1
active: [1] -54.3% | [2] -64.6% | [3] -73.9% | [4] -89.7% | [5] -78.4% | [6] -100% | [7] -96.7% | [8] -92.6%

Cc1ccc2c(C3C(C#N)=C(N)Oc4cc5ccccc5cc43)cc(=O)oc2c1 (stereo unspecified)
inactive: [1] 35.9% | [2] 47.9% | [4] 27.1% | [5] 17.9% | [6] 15.9% | [7] 58.9% | [8] 24.1%
active: [3] -48.2%

O=C(Nc1ccc(-n2cc(-c3ccncc3)c(-c3ccc(O)c(Cl)c3)n2)cc1)Nc1cc(C(F)(F)F)cc(C(F)(F)F)c1
inactive: [1] 33.2% | [2] 20.4% | [3] 54.6% | [4] 73.9% | [5] 55.7% | [6] 53.3% | [7] 79% | [8] 48.7%

COc1cc2ncnc(Oc3ccc(NC(=O)Nc4ccc(C5(C#N)CCCC5)cc4)c4ccccc34)c2cc1OC
inactive: [1] 64.3% | [2] 86.5% | [3] 43.4% | [4] 53.9% | [5] 55.2% | [6] 30.8% | [7] 107% | [8] 43.7%

CC(Cl)(CCl)CS(=O)(=O)c1ccc(Cl)cc1 (stereo unspecified)
inactive: [1] 113% | [2] 105% | [3] 108% | [4] 103% | [5] 99.8% | [6] 103% | [7] 104% | [8] 108%

COc1cc(NC(C)CCCN2C(=O)c3ccccc3C2=O)c2nccc(C)c2c1OC (stereo unspecified)
inactive: [1] 78.2% | [2] 113% | [3] 104% | [4] 93.5% | [5] 40.4% | [6] 87.8% | [7] 113% | [8] 97.4%

COc1ccc(-c2nnc(SCC(=O)Nc3ccc(C(=O)/C=C/c4ccc(OC)c(OC)c4)cc3)o2)cc1
inactive: [1] 75% | [2] 113% | [3] 94.2% | [4] 92.7% | [5] 51.6% | [6] 77.8% | [7] 102% | [8] 84.5%

Cl[C@@H]1CCO[C@H](c2cc3ccccc3c3ccccc23)C1
inactive: [1] 99.5% | [2] 87.4% | [3] 101% | [4] 95.4% | [5] 97.5% | [6] 90.3% | [7] 94.8% | [8] 100%

O=C(Cn1c2ccccc2c2ccncc21)N/N=C/c1c[nH]c2ccccc12
active: [6] 4.33%
inactive: [1] 90.2% | [2] 94.4% | [3] 33.8% | [4] 34.3% | [5] 37.8% | [7] 87.5% | [8] 60.5%

O=S1(=O)N(CCNc2nccc(-c3c(-c4cccc(O)c4)nc4sccn34)n2)CCN1Cc1ccccc1
inactive: [1] 50.8% | [2] 69.9% | [3] 45.9% | [4] 74.4% | [5] 59.5% | [6] 45.9% | [7] 109% | [8] 47.6%

CCN(CC)CC(=O)Nc1c(C)cccc1C
inactive: [1] 107% | [2] 97.3% | [3] 104% | [4] 106% | [5] 97% | [6] 96.1% | [7] 114% | [8] 113%

O=C(Nc1ccc(-n2cc(-c3ccncc3)c(-c3ccc(O)c(Cl)c3)n2)cc1)Nc1cccc(Cl)c1Cl
inactive: [1] 42.1% | [2] 59% | [3] 51.3% | [4] 73.7% | [5] 42.2% | [6] 36.8% | [7] 70% | [8] 39.1%

O=S(=O)(CCN1CCOCC1)Nc1cncc(-c2ccc3ncnc(Nc4ccc(F)c(Cl)c4)c3c2)c1
active: [1] -17.9%
inactive: [2] 49.7% | [3] 87.2% | [4] 90.2% | [5] 47.3% | [6] 56.1% | [7] 74.4% | [8] 95.9%

O=C(/C=C/c1ccco1)c1cccc(Nc2nc(Nc3ccccc3)nc(Nc3ccccc3)n2)c1
inactive: [1] 48.6% | [2] 116% | [3] 102% | [4] 88% | [5] 28.3% | [6] 40.4% | [7] 68.5% | [8] 83.7%

CC1(C)N=C(N)N=C(N)N1c1ccc(OCC(=O)Nc2ccccc2)c(Cl)c1
inactive: [1] 70% | [2] 40.6% | [3] 25.2% | [4] 33% | [5] 28.4% | [6] 19.2% | [7] 29.5% | [8] 18.1%

CCCCOc1nc2ccc(Cl)cc2cc1/C=C/C(=O)/C=C/c1ccc(OC)cc1
inactive: [1] 86.8% | [2] 93.6% | [4] 107% | [5] 30.7% | [7] 92.7% | [8] 84%
active: [3] 9.64% | [6] -25.4%

COc1ccc(CCNC=O)cc1OC
inactive: [1] 99.7% | [2] 96.1% | [3] 103% | [4] 93.4% | [5] 94.1% | [6] 100% | [7] 104% | [8] 102%

COc1ccccc1N1CCN(CC(O)COc2c(Br)c(Br)c(Br)c3c2OC(C)(C)C3)CC1 (stereo unspecified)
inactive: [1] 39.8% | [2] 98.6% | [3] 37.2% | [4] 33.3% | [5] 26.8% | [6] 27.4% | [7] 39.9% | [8] 35.7%

O=S(=O)(O)c1ccc(F)cc1
inactive: [1] 98.7% | [2] 101% | [3] 108% | [4] 103% | [5] 97.8% | [6] 99% | [7] 105% | [8] 101%

COc1cc(-c2nc(N)n(CC(=O)Nc3ccc(/C(C)=N\O)cc3)n2)cc(OC)c1OC
inactive: [1] 91.2% | [2] 108% | [3] 82% | [4] 95.2% | [5] 89.2% | [6] 101% | [7] 102% | [8] 97.3%

CC(/C=C/C=C(\C)[C@H](O)[C@H](C)C(=O)O[C@H]1C[C@H](C)C=C2C=C[C@@]3(C)O[C@@H](O)CC(=O)[C@]3(C)[C@H]21)=C\C=C\C(=O)O
active: [1] -12.3% | [2] -21.5% | [3] 8.57% | [4] 9.52% | [5] 3.12% | [6] 2.2% | [7] 7.5% | [8] 0.481%

O=C1c2ccccc2C(=O)c2c(NCCN=Cc3c(O)ccc4ccccc34)cccc21
inactive: [1] 75% | [2] 106% | [3] 96% | [4] 79.3% | [5] 72.6% | [6] 45.5% | [7] 95.7% | [8] 89%

COc1ccc(-c2nn(-c3ccc(NC(=O)c4cc(C(F)(F)F)cc(C(F)(F)F)c4)cc3)cc2-c2ccncc2)cc1Cl
inactive: [1] 52.9% | [2] 71% | [3] 67.4% | [4] 72.1% | [5] 66.9% | [6] 42.7% | [7] 77.5% | [8] 53.2%

COc1cc(C(=O)N2CCN(C(=O)c3cc(OC)c(OCc4ccccc4)cc3N)CC2)c(N)cc1OCc1ccccc1
inactive: [1] 114% | [2] 101% | [3] 127% | [4] 119% | [5] 89.5% | [6] 104% | [7] 102% | [8] 109%

CCC1CN2C(=N1)c1ccccc1-c1cc(Cl)ccc12 (stereo unspecified)
inactive: [1] 21.9% | [2] 42.5% | [3] 25.4% | [4] 18.6% | [7] 28.5% | [8] 16.7%
active: [5] 4.59% | [6] 1.68%

CN(C)CCNc1nc2ccccc2c2c(=O)c3ccccc3sc12
active: [3] 8.44% | [4] -54% | [5] -46.9% | [6] -9.31% | [7] -11.3%
inactive: [1] 49% | [2] 74.4% | [8] 18.5%

CN[C@@H](CCCNC(N)=NC/C=C(/C)CCC=C(C)C)C(=O)N(C)[C@@H](CCCNC(N)=NCC=C(C)C)C(=O)N[C@H](C)[C@H](OS(=O)(=O)O)c1ccc(OS(=O)(=O)O)c(COS(=O)(=O)O)c1
inactive: [1] 98.1% | [2] 107% | [3] 113% | [4] 108% | [5] 97.7% | [6] 101% | [7] 105% | [8] 100%

O=C(NCCNc1nccc(-c2c(-c3cccc(O)c3)nc3sccn23)n1)c1cccc(C(F)(F)F)c1
inactive: [1] 69.5% | [2] 88% | [3] 21.7% | [4] 107% | [5] 75.3% | [6] 74.3% | [7] 117% | [8] 80.9%

COc1ccc(Cl)cc1NC(=O)c1cc2c([nH]1)-c1nc(N)sc1CCC2
inactive: [1] 88.2% | [2] 102% | [3] 103% | [4] 107% | [5] 98.9% | [6] 110% | [7] 109% | [8] 97.3%
